Many of the other results were omitted from the sample, so hits are more common in it than they were.
DUX4 txn inh – blocks DUX4-driven transcriptional activation | 293T-iDUX4 ZSCAN4-Gaussia luciferase reporter, 24 h; active compounds read low | activity change, negative = inhibition, % (no concentration beside the values) | 37,000 compounds, 0.8% hits | AID 1224904;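 active means mean inhibition of at least 10% in the main channel, exceeding the control channel by a set limit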
A number is an active result; ! = not confirmed by another sample.

O=C(c1ccccn1)N1CC(=O)N2[C@H](CO)[C@H](c3ccc(C#Cc4ccccc4)cc3)[C@@H]2C1 was read as DUX4 txn inh inactive.
O=C(C[C@@H]1CC[C@@H]2NC[C@@H](O)COC[C@H]2O1)Nc1ccccc1 was read as DUX4 txn inh inactive.
CN1c2ccc(-c3cccc(F)c3)cc2[C@@H]2[C@@H](CCN2C(=O)C2CCC2)[C@H]1CO was read as DUX4 txn inh -35.4.
O=C(C1CCC1)N1CC[C@@H]2[C@@H](CO)Nc3ccc(-c4cccc(F)c4)cc3[C@@H]21 was read as DUX4 txn inh inactive.
`O=C(C[C@@H]1C[C@H]2c3cc(NC(=O)Cc4ccncc4)ccc3O[C@H]2[C@@H](CO)O1)NCc1ccc2c(c1)OCO2` gave DUX4 txn inh inactive.
`COc1cccc(-c2ccc(C3[C@@H]4CN(S(=O)(=O)c5ccccc5F)C[C@H]3N4)cc2)c1` (some centres not stated) gave DUX4 txn inh inactive.
`C[C@H]1CN([C@@H](C)CO)C(=O)c2c(c3ccccc3n2C)-c2ccccc2CO[C@@H]1CN(C)Cc1cccc(O)c1` gave DUX4 txn inh -44.6.
`OC[C@H]1[C@H](c2ccc(C#Cc3cccnc3)cc2)[C@@H]2CN(Cc3ccccc3F)CCCCN12` gave DUX4 txn inh -38.
For CC(=O)Nc1ccc2c(c1)C(=O)N(C)[C@H]1CC[C@H](CC(=O)NCc3ccc(Cl)cc3)O[C@@H]1CO2 the results were DUX4 txn inh inactive.
For COc1cccc(NC(=O)N2CC(=O)N3[C@H](CO)[C@@H](c4ccc(C#CC5CCCCC5)cc4)[C@@H]3C2)c1 the results were DUX4 txn inh inactive.
For CN1CCCCN2[C@@H](CO)[C@H](c3ccc(C#Cc4ccccc4F)cc3)[C@@H]2C1 the results were DUX4 txn inh inactive.
`O=C(c1ccc(F)cc1)N1CC[C@@H]2[C@H]1c1cc(C#Cc3ccc(F)cc3)ccc1N[C@@H]2CO` gave DUX4 txn inh inactive.
`CC(=O)N1CC(=O)N2[C@H](CO)[C@H](c3ccc(C#Cc4cccnc4)cc3)[C@H]2C1` gave DUX4 txn inh -20.
Screening O=C(c1ccncc1)N1CC2(C1)[C@H](c1ccccc1)[C@H](CO)N2CC1CCCC1 returned DUX4 txn inh inactive.
Screening O=C(C[C@@H]1C[C@H]2c3cc(NC(=O)CC4CC4)ccc3O[C@H]2[C@H](CO)O1)NCc1cc(F)ccc1F returned DUX4 txn inh inactive.
OC[C@@H]1[C@H](c2ccc(-c3cccc(F)c3)cc2)[C@@H]2CN(CCC(F)(F)F)CCCCN12 was read as DUX4 txn inh inactive.
`O=C(C1CCOCC1)N1C[C@@H]2N[C@H](C1)C2c1ccc(-c2cncnc2)cc1` (some centres not stated) gave DUX4 txn inh inactive.
For COc1ccc2c3c(n(C)c2c1)[C@@H](CO)N(C(=O)C1CCCCC1)CC31CN(C(=O)c2ccncc2)C1 the results were DUX4 txn inh inactive.
`O=C(c1ccccc1)N1CC2(C1)[C@@H](c1ccccc1)[C@H](CO)N2CC1CC1` gave DUX4 txn inh inactive.
`O=C([C@H]1[C@H](CO)[C@H]2Cn3c(ccc(C4=CCCC4)c3=O)[C@H]2N1Cc1nccs1)N1CCOCC1` gave DUX4 txn inh inactive.
For CN1c2ccc(-c3ccccc3)cc2[C@H]2[C@H](CCN2C(=O)CN2CCOCC2)[C@H]1CO the results were DUX4 txn inh inactive.
For O=C(c1ccncc1)N1CC(=O)N2[C@H](C1)[C@@H](c1ccc(-c3ccccc3F)cc1)[C@@H]2CO the results were DUX4 txn inh inactive.
For CO[C@@H]1CN(C)C(=O)c2ccc(NC(=O)C3CC3)cc2OC[C@@H](C)N(Cc2nccs2)C[C@H]1C the results were DUX4 txn inh inactive.
Screening COc1ccc2c3c([nH]c2c1)[C@@H](CO)N(C(C)=O)CC31CCN(C(=O)c2ccc3c(c2)OCO3)CC1 returned DUX4 txn inh inactive.
For CN1CCCCN2[C@H](CO)[C@H](c3ccc(C#CC4(O)CCCC4)cc3)[C@@H]2C1 the results were DUX4 txn inh inactive.
For Cc1ccc(S(=O)(=O)N(C)C[C@@H]2Oc3ncc(Br)cc3C(=O)N([C@@H](C)CO)C[C@H]2C)cc1 the results were DUX4 txn inh inactive.
Screening CO[C@H]1CN(C)C(=O)c2cc(NC(=O)c3cc(C)on3)ccc2OC[C@@H](C)N(C)C[C@H]1C returned DUX4 txn inh inactive.
Screening N#Cc1ccc(-c2ccc(C3[C@H]4CNC[C@@H]3N4C(=O)Nc3ccccc3F)cc2)cc1 (some centres not stated) returned DUX4 txn inh inactive.
`COc1ccc(C#Cc2ccc([C@H]3[C@H]4CN(Cc5ccncc5)CCCCN4[C@H]3CO)cc2)cc1` gave DUX4 txn inh -55.4.

Screens: PubChem, Broad Institute
